Assay results from the supplement of paper PMC6607015.
Counter-ions that a name gives are not always drawn.

Key:
Conditions in all cases: compound concentration in added solution (µM; 5 µl added to 20 µl cells): 10; 18 h
A431 [1] = assay: LBPA endosome anti-LBPA integrated intensity (sum per cell), Z-score; higher = more LBPA staining
In short: (§1)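 Z-scores normalised in AcuityXpress are given for per-cell integrated LBPA or filipin intensity, measured whole-cell or within LBPA endosomes by MetaXpress segmentation. Cells (HeLa MZ or A431, 3,500 per well in 20 µl) were seeded onto 5 µl of 10 µM compound solution in duplicate 384-well imaging plates and fixed in 4% PFA after 18 h.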

HeLa MZ [2] = assay: as above
In short: as §1

A431 [3] = assay: whole-cell filipin (free cholesterol) integrated intensity, Z-score; higher = more cholesterol staining
In short: as §1

HeLa MZ [4] = assay: as above
In short: as §1

A431 [5] = assay: filipin (cholesterol) integrated intensity within LBPA endosomes, Z-score; higher = more cholesterol in LBPA endosomes
In short: as §1

HeLa MZ [6] = assay: as above
In short: as §1

SMILES | LBPA endosome anti-LBPA integrated intensity (z-score) (A431 [1]) | LBPA endosome anti-LBPA integrated intensity (z-score) (HeLa MZ [2]) | whole-cell filipin (z-score) (A431 [3]) | whole-cell filipin (z-score) (HeLa MZ [4]) | filipin (z-score) (A431 [5]) | filipin (z-score) (HeLa MZ [6])
CC(=O)[C@H]1CC[C@H]2[C@@H]3C=CC4=CC(=O)CC[C@@]4(C)[C@@H]3CC[C@]12C [Dydrogesterone] | 1.19 | 1.12 | 0.649 | 0.0624 | 0.655 | -0.0901
Cc1c(NC(=O)c2cccnc2)c(=O)n(-c2ccccc2)n1C [Nifenazone] | -0.531 | -0.887 | -0.738 | -0.647 | -0.626 | -0.754
COc1ccccc1Oc1c(NS(=O)(=O)c2ccc(C(C)(C)C)cc2)nc(-c2ncccn2)nc1OCCO [Bosentan] | -0.54 | -0.445 | -0.199 | 0.0121 | -0.493 | -0.438
C=CCSCC1Nc2cc(Cl)c(S(N)(=O)=O)cc2S(=O)(=O)N1 (configuration not stated) [Althiazide] | -0.575 | -1.6 | -0.613 | -0.588 | -0.491 | -0.642
NCCCC(O)(P(=O)(O)O)P(=O)(O)O [Alendronate sodium] | -0.662 | -1.69 | -0.705 | -0.128 | -0.56 | -0.588
CNC[C@H](O)[C@@H](O)[C@H](O)[C@H](O)CO [Meglumine] | -0.671 | -1.5 | -0.386 | -0.451 | -0.555 | -0.582
CC(C)(C)NC[C@H](O)COc1ccccc1C1CCCC1 [Penbutolol sulfate] | 1.31 | 0.815 | 1.46 | 0.313 | 1.3 | 0.914
CC(C)NC[C@@H](O)COc1cccc2ccccc12 [(R)-Propranolol hydrochloride] | 0.16 | 1.45 | 0.468 | -0.0727 | 0.133 | 0.265
NS(=O)(=O)c1cc2c(cc1Cl)NCNS2(=O)=O [Hydrochlorothiazide] | -0.538 | -1.08 | -0.757 | -0.0813 | -0.476 | -0.419
CC1=C(/C=C/C(C)=C/C=C/C(C)=C/C(=O)O)C(C)(C)CCC1 [Retinoic acid] | -0.177 | -0.508 | -0.103 | -0.698 | -0.286 | -0.43
Cc1cccc(C)c1NC(=O)C(C)N (configuration not stated) [Tocainide hydrochloride] | -0.343 | -0.526 | 0.139 | -0.393 | -0.431 | -0.603
CC(CN(C)C)C(C)(O)Cc1ccc(Cl)cc1 (configuration not stated) [Clobutinol hydrochloride] | -0.559 | 0.835 | -0.328 | -0.426 | -0.624 | -0.205
NC(N)=Nc1nc(CSCC/C(N)=N/S(N)(=O)=O)cs1 [Famotidine] | -0.5 | -0.604 | -0.838 | -0.898 | -0.447 | -0.623
CS(=O)(=O)Nc1ccc([N+](=O)[O-])cc1Oc1ccccc1 [Nimesulide] | -0.535 | -0.741 | -0.718 | -0.259 | -0.551 | -0.716
CCN(CC)CCCC(C)Nc1ccnc2cc(Cl)ccc12 (configuration not stated) [Chloroquine diphosphate] | 3.38 | 2.38 | 0.0406 | 0.105 | 0.896 | 1.26
CC(CN1c2ccccc2Sc2ccccc21)N(C)C (configuration not stated) [Promethazine hydrochloride] | 2.24 | 1.7 | 2.37 | 0.806 | 2.23 | 1.73
CN1[C@@H]2CC[C@H]1C[C@@H](OC(=O)C(O)c1ccccc1)C2 (mixture of isomers) [Homatropine hydrobromide (R,S)] | -0.625 | -0.216 | -0.825 | -0.838 | -0.591 | -0.57
CCC1=C(C)CN(C(=O)NCCc2ccc(S(=O)(=O)NC(=O)N[C@H]3CC[C@H](C)CC3)cc2)C1=O [Glimepiride] | -0.623 | -0.491 | -0.412 | -0.0517 | -0.467 | -0.486
CCCC(=O)Nc1ncnc2c1ncn2[C@@H]1O[C@@H]2COP(=O)(O)O[C@H]2[C@H]1OC(=O)CCC [Bucladesine sodium salt] | -0.466 | -0.34 | -0.132 | 0.0614 | -0.405 | -0.372
CC(CN(C)C)CN1c2ccccc2CCc2ccccc21 (configuration not stated) [Trimipramine maleate salt] | 2.39 | 1.13 | 1.92 | 0.599 | 2.57 | 1.53
O=C1NCC2(CCN(CCc3ccccc3)CC2)O1 [Fenspiride hydrochloride] | -0.609 | -0.156 | -1.07 | -0.91 | -0.575 | -0.493
CNCCCN1c2ccccc2CCc2ccccc21 [Desipramine hydrochloride] | 2.09 | 0.947 | 1.99 | 0.636 | 2.34 | 2.58
CC(C)(C)C(=O)OCOC(=O)[C@@H]1N2C(=O)[C@@H](NC(=O)[C@H](N)c3ccccc3)[C@H]2SC1(C)C [Pivampicillin] | -0.161 | 0.0846 | 0.0929 | -0.0816 | -0.266 | -0.41
COc1cc2nc(N3CCN(C(=O)C4CCCO4)CC3)nc(N)c2cc1OC (configuration not stated) [Terazosin hydrochloride] | -0.178 | 0.906 | -0.323 | -0.357 | -0.379 | 0.00198

SMILES | LBPA endosome anti-LBPA integrated intensity (z-score) (A431 [1]) | LBPA endosome anti-LBPA integrated intensity (z-score) (HeLa MZ [2]) | whole-cell filipin (z-score) (A431 [3]) | whole-cell filipin (z-score) (HeLa MZ [4]) | filipin (z-score) (A431 [5]) | filipin (z-score) (HeLa MZ [6])
CC(C(=O)O)c1ccc(N2Cc3ccccc3C2=O)cc1 (configuration not stated) [Indoprofen] | -0.353 | 0.541 | -0.0864 | 0.103 | -0.445 | -0.482
CC(=O)OCC(=O)[C@@]1(O)CC[C@H]2[C@@H]3CCC4=CC(=O)C=C[C@]4(C)[C@@]3(F)[C@@H](O)C[C@@]21C [Isoflupredone acetate] | -0.244 | -0.851 | -0.383 | -0.16 | -0.17 | -0.357
COc1cc(C)c(/C=C/C(C)=C/C=C/C(C)=C/C(=O)O)c(C)c1C [Acitretin] | -0.624 | -0.537 | 0.514 | 0.218 | -0.413 | -0.258
C=C[C@H]1CN2CC[C@H]1C[C@@H]2[C@@H](O)c1ccnc2ccc(OC)cc12 [Quinidine hydrochloride monohydrate] | 0.635 | 0.796 | 0.722 | -0.0406 | 0.638 | 0.436
Clc1cccc(Cl)c1NC1=NCCN1 [Clonidine hydrochloride] | -0.318 | -0.0581 | -0.585 | -0.0901 | -0.436 | -0.268
Clc1ccc(C(Cn2ccnc2)OCc2ccsc2Cl)c(Cl)c1 (configuration not stated) [Tioconazole] | -0.225 | 0.542 | -0.125 | -0.75 | -0.053 | -0.127
CC(=O)O[C@]1(C(C)=O)CC[C@H]2[C@@H]3C=C(Cl)C4=CC(=O)CC[C@]4(C)[C@H]3CC[C@@]21C [Chlormadinone acetate] | 0.021 | 2.23 | 0.739 | 1.32 | 0.102 | 0.534
Cc1ccc(N(CC2=NCCN2)c2cccc(O)c2)cc1 [Phentolamine hydrochloride] | -0.384 | 0.635 | -0.578 | -0.161 | -0.477 | -0.0953
CC(Oc1ccccc1)C(=O)N[C@@H]1C(=O)N2[C@@H]1SC(C)(C)[C@@H]2C(=O)O (some centres not stated) [Phenethicillin potassium salt] | -0.589 | -1.24 | -0.612 | -0.336 | -0.493 | -0.525
CC(=O)NS(=O)(=O)c1ccc(N)cc1 [Sulfacetamide sodic hydrate] | -0.453 | -0.433 | -0.701 | -0.53 | -0.475 | -0.628
C[C@H](CCC(=O)O)[C@H]1CC[C@H]2[C@@H]3CC[C@@H]4C[C@H](O)CC[C@]4(C)[C@H]3CC[C@]12C [Lithocholic acid] | -0.507 | -0.5 | -0.232 | 0.929 | -0.446 | -0.289
CN[C@@H]1[C@@H](O[C@H]2O[C@H](CO)[C@@H](N)[C@H](O)[C@H]2O)OC2C[C@@H](N)[C@@H](O[C@H]3[C@H](O)[C@@H](O)[C@H](N)C[C@@H]3N)OC2[C@@H]1O (some centres not stated) [Apramycin] | -0.469 | -0.358 | -0.077 | -0.329 | -0.402 | -0.523
CN(C)C(=O)C(CCN1CCC(O)(c2ccc(Cl)cc2)CC1)(c1ccccc1)c1ccccc1 [Loperamide hydrochloride] | 2.04 | 1.35 | 0.703 | 1.87 | 3.45 | 3.57
Clc1ccccc1CN1CCc2sccc2C1 [Ticlopidine hydrochloride] | -0.571 | -1.16 | -0.834 | -0.662 | -0.515 | -0.675
NS(=O)(=O)c1cc2c(cc1Cl)NC(CC1CCCC1)NS2(=O)=O (configuration not stated) [Cyclopenthiazide] | -0.58 | -0.971 | -0.203 | -0.467 | -0.442 | -0.628
COc1ccc2c3c1O[C@H]1C[C@@H](O)C=C[C@@]31CCN(C)C2 [Galanthamine hydrobromide] | -0.594 | -0.476 | -0.752 | -0.607 | -0.584 | -0.496
Cc1cccc(N(C)C(=S)Oc2ccc3ccccc3c2)c1 [Tolnaftate] | 0.133 | 0.375 | -0.581 | -0.535 | -0.301 | -0.655
CCN(CC)CCNC(=O)c1cc(Cl)c(N)cc1OC [Metoclopramide monohydrochloride] | -0.305 | 1.1 | -0.595 | -0.234 | -0.404 | 0.279
O=C(O)c1ccccc1C(=O)Nc1ccc(S(=O)(=O)Nc2nccs2)cc1 [Phthalylsulfathiazole] | -0.455 | -0.249 | -0.41 | -0.101 | -0.471 | -0.557
O=C(OCC(O)CO)c1ccccc1Nc1ccnc2cc(Cl)ccc12 (configuration not stated) [Glafenine hydrochloride] | 0.592 | 1.9 | -1 | -1.18 | -0.297 | 0.0497
CC1CCc2c(N3CCC(O)CC3)c(F)cc3c(=O)c(C(=O)O)cn1c23 (configuration not stated) [Nadifloxacin] | -0.419 | -1.21 | -0.24 | -0.254 | -0.402 | -0.471
CN(C)[C@@H]1C(O)=C(C(=O)NCNCCCC[C@H](N)C(=O)O)C(=O)[C@@]2(O)C(O)=C3C(=O)c4c(O)cccc4[C@@](C)(O)[C@H]3C[C@@H]12 [Lymecycline] | -0.193 | 0.509 | 0.136 | 0.267 | -0.319 | -0.559
O=C(O)COCCN1CCN(C(c2ccccc2)c2ccc(Cl)cc2)CC1 (configuration not stated) [Cetirizine dihydrochloride] | -0.494 | -0.434 | -0.716 | -0.836 | -0.508 | -0.525
